Out of some 310,000 compounds screened, about 14,000 (4.5%) showed an effect of 50% or more. The effect is printed as a negative number. What follows is part of a selection rich in strong results, with near analogues and random picks from the rest.
Each compound was assayed against human ether-à-go-go-related gene (hERG) potassium channel (human, UniProt Q12809) (assay: primary screen, population patch clamp on CHO cells stably expressing hERG; higher = less effect of the substance).
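Further: peak tail current of the secondary pulse compared with the same well before compound.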

Sequence of human ether-à-go-go-related gene (hERG) potassium channel (Q12809 whole entry, looked up): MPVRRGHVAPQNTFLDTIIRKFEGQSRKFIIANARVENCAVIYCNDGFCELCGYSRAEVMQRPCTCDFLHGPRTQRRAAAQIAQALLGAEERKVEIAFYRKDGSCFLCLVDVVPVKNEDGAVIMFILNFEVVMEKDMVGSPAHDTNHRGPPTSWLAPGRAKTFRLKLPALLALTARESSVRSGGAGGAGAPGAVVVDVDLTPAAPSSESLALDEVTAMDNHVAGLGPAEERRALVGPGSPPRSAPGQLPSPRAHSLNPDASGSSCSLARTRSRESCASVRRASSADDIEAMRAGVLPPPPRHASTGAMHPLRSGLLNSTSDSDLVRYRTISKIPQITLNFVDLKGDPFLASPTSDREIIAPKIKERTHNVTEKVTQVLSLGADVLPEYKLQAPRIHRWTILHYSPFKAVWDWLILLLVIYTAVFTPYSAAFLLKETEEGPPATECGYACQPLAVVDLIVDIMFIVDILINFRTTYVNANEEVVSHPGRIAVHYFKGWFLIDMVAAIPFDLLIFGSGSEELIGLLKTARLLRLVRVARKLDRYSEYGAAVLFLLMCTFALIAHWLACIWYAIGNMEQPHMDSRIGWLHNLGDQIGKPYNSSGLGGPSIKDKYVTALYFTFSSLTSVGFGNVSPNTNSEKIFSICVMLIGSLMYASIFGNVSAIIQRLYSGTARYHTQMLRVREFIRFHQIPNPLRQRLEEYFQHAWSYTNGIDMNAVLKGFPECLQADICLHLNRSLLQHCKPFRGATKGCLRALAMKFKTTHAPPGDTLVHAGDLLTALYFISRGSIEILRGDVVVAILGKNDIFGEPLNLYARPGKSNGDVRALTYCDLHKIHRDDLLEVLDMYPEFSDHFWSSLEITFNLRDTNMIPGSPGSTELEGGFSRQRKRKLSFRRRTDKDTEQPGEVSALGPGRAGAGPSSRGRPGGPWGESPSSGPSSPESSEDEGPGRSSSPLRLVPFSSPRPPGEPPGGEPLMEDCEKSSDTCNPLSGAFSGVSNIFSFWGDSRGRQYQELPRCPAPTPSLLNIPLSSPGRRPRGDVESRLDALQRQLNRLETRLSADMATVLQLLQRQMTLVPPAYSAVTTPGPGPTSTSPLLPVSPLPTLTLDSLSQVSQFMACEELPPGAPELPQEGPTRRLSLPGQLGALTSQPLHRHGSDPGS

| SMILES | hERG current change (%, negative = inhibition) at 10uM [%] |
| --- | --- |
| CC1=C(C(=O)Nc2cc(C(=O)NCCC(C)C)ccc2C)SCCO1 | -52.4 |
| COc1ccc(NC(C)=[N+](C)CCNS(=O)(=O)c2ccc(Cl)cc2)cc1.[I-] | -70.2 |
| C=CCNc1nnc(Cc2ccc(C(C)C)cc2)c(=O)[nH]1 | -0.924 |
| O=C(NC1CCN(Cc2ccccc2)CC1)c1ccccc1F | -23.7 |
| CC(C)(C)C(=O)N1CCN(c2nc3ccc(Cl)cc3s2)CC1 | -12.2 |
| CC1CN(c2ncnc3c2c(-c2ccccc2)cn3-c2ccc(F)cc2)CC(C)O1 (stereo not shown) | 12 |
| O=C(CSc1n[nH]c(=O)n1-c1cccnc1)N1CCOCC1 | 12 |
| C/C(=N/NS(=O)(=O)c1ccc(C)cc1)c1ccc2c(c1)OCO2 | 13 |
| CC(=O)Nc1ccc(OCCC[n+]2ccccc2)cc1.[Cl-] | 40.4 |
| O=c1c2ccccc2nc2n1C(CSCc1ccc(Cl)cc1Cl)CS2 (stereo not shown) | -21.8 |
| NNC(=O)c1cncn1-c1ccc(F)cc1 | 23.7 |
| Oc1cc2ccccc2cc1-c1nnc2n1-c1ccccc1SC2 | -8.27 |
| O=C(/C=C/c1ccccc1)N1CCN(C(=O)c2ccco2)CC1 | -28.6 |
| c1cnc2ccc(C(c3nnnn3C3CCCC3)N3CCSCC3)cc2c1 (stereo not shown) | -3.72 |
| Cc1ccc(NC(=S)Nc2ccc(OC(F)F)c(Cl)c2)cc1Cl | 16.5 |
| CCOC(=O)CSc1ccc2nnc(-c3ccccc3)n2n1 | -39.3 |
| Cc1cccc2c1NC(C)CC2C.Cl (stereo not shown) | 8.01 |
| CCCN1CCC(=O)N([C@H](CSc2ccccc2)CC(C)C)CC1 | -66.4 |
| COCCNC(=O)c1cccc(OC2CCN(Cc3ccc(Cl)c(F)c3)CC2)c1 | -37.5 |
| Cc1cc(C)c(S(=O)(=O)NCCCn2ccnc2)cc1C | 4.04 |
| CS(=O)(=O)Nc1cccc(C(=O)OCCCOc2ccc(F)cc2)c1 | -54.5 |
| Cc1ccc(C(=O)Nc2cccc(O)c2)cc1S(=O)(=O)N1CCCCCC1 | 11.2 |
| CC(Sc1nnc(-c2cccs2)n1Cc1ccccc1)C(=O)NCc1ccc2c(c1)OCO2 (stereo not shown) | -55.9 |

| SMILES | hERG current change (%, negative = inhibition) at 10uM [%] |
| --- | --- |
| Cn1c(=O)c2c(nc(SCc3cccnc3)n2Cc2ccccc2)n(C)c1=O | -17.6 |
| CCCOc1ccc(NC2=CC(=O)CC(C)(C)C2)cc1 | 1.89 |
| CN(CC(=O)Nc1ccccc1Br)C(=O)CNC(=O)c1ccc(Oc2ccccc2)cc1 | -17.8 |
| CCOCCCN=Cc1c(O)n(Cc2ccccc2)c(=O)[nH]c1=O | -4.85 |
| O=C(Nc1ccc(Cl)cc1)c1ccc(-n2cccn2)c([N+](=O)[O-])c1 | 4.78 |
| CN1CCN(S(=O)(=O)c2cc(C(F)(F)F)ccc2Cl)CC1.Cl | 10.4 |
| Cn1c(CN2CCN(c3cccc(Cl)c3)CC2)nc2ccccc21 | -44.7 |
| O=S(=O)(Nc1ccccc1)c1ccc2c(c1)CCO2 | 11 |
| COc1ccc(C(C(=O)NC2CCCC2)N(C(=O)c2ccoc2C)c2cc(C)cc(C)c2)cc1 (stereo not shown) | -10.9 |
| COc1ccc(/C=N/NC(=O)c2cccnc2)cc1CN1CCc2cc(OC)c(OC)cc2C1C (stereo not shown) | -40.9 |
| COc1cccc(-c2nc(-c3ccccn3)no2)c1OC | 0.968 |
| CCc1cccc2c(C(=O)COC(=O)c3cnc(C)cn3)c[nH]c12 | 2.87 |
| CCn1c(CCNC(=O)c2cccs2)nnc1SCC(=O)Nc1ccc(Cl)cc1 | -49.7 |
| Cc1cc2c(cc1C)NC(=O)CC(C(F)(F)C(F)(F)C(F)(F)F)=N2 | 9.6 |
| CCN(CC(=O)NCc1ccc(F)cc1)C(=O)CN1CCN(c2cc(Cl)ccc2C)CC1 | -73.1 |
| Cc1nc2c(C(=O)N3CCN(c4ccccn4)CC3)cnn2c(C)c1Cc1cccc(Cl)c1 | -43.4 |
| O=C(c1ccc(COc2ccc(F)cc2)o1)n1cccn1 | 4.97 |
| O=C1CN(C(=O)COC(=O)Cc2ccsc2)c2ccccc2N1 | -4.05 |
| COc1ccccc1OCc1cc(C(=O)N2CCN(C)C(c3ccccc3)C2)no1 (stereo not shown) | -61.1 |
| COc1ccc2[nH]c(=O)c(CN(C(C)=O)c3ccc(C)cc3C)cc2c1 | 1.02 |
| CCOc1ccc(CNC(=O)CCSCc2ccccc2F)cc1OC | 5.18 |
| COC(=O)c1cc(Cl)cc2c(C)c(C3(O)CCCCC3)[nH]c12 | 15 |
| O=C(CN1CCN(Cc2ccc(F)cc2)CC1)NCc1ccccc1 | -27.5 |

| SMILES | hERG current change (%, negative = inhibition) at 10uM [%] |
| --- | --- |
| CCN1C(=O)/C(=C\c2cccs2)C(C(=O)OC)=C1C | 5.41 |
| COc1ccc(CN(C)C(=O)c2ccc(NS(=O)(=O)c3ccc(F)cc3)cc2)c(OC)c1OC | -55.6 |
| CC(C)OC(=O)c1ccc(NC(=O)Cn2c(-c3nonc3N)nc3ccccc32)cc1 | 18.4 |
| CCn1c(COc2ccccc2OC)nnc1SCC#N | -3.43 |
| c1ccc(-c2[nH]ncc2-c2nc3ccccc3[nH]2)cc1 | -11 |
| COc1ccc(NC(=S)NCCSc2ccc(C)cc2)c(OC)c1 | 5.2 |
| O=C(NCc1ccco1)C1CCN(C(=O)c2ccc([N+](=O)[O-])cc2)CC1 | -53 |
| Cc1cccc(OCC(=O)Nc2ccc3c(C)cc(=O)oc3c2)c1 | 1.59 |
| O=C(C1CCN(S(=O)(=O)c2ccc(-n3cnnn3)cc2)CC1)N1CCN(c2ccccc2)CC1 | -35.7 |
| Cc1cccc(C(CC(=O)N2CCCC2)c2ccccc2)c1O (stereo not shown) | -19.4 |
| COc1cc2c(cc1OC)CN(C(=S)Nc1ccc(OC(F)F)cc1)CC2 | -38.8 |
| Cc1cc(Nc2cccc(Cl)c2)c2ccccc2n1 | -68.8 |
| Cn1cc(P(=S)(N2CCOCC2)N2CCOCC2)cc1P(=O)(N1CCOCC1)N1CCOCC1 | 7.36 |
| Cc1cccc(N2CC(C)Cn3c2nc2c3c(=O)[nH]c(=O)n2C)c1 (stereo not shown) | -0.757 |
| CC(=O)NCCC(=O)Nc1cc(S(=O)(=O)N2CCCCC2)ccc1N1CCCCC1 | -5.37 |
| CCN1CCN(C(c2cccnc2)c2cc(Cl)c3cccnc3c2O)CC1 (stereo not shown) | -72.4 |
| CCc1ccc(/C=N/NC(=O)C(=O)NCCCN2CCOCC2)cc1 | -23.6 |
| C/C(N)=C(/C#N)C(=O)CSc1cc(C)c2cc(C)cc(C)c2n1 | 2.54 |
| COc1ccc(CN=C2NC(=O)CC(C(=O)Nc3cc(C)cc(C)c3)S2)cc1 (stereo not shown) | -18.4 |
| COc1ccc([N+](=O)[O-])cc1NC(=O)C1CCCN1S(=O)(=O)c1cccs1 (stereo not shown) | -18.1 |
| CCCCc1ccc(NC(=O)NCc2cccnc2)cc1 | -41.4 |
| CCCCc1c(O)c2ccccc2[nH]c1=O | 0.685 |
| O=C(Nc1ccnn1C1CCN(CCCC2CCCC2)CC1)c1ccccc1Cl | -86.4 |

| SMILES | hERG current change (%, negative = inhibition) at 10uM [%] |
| --- | --- |
| COc1ccc(-c2nnc(Nc3ccc(OC)c(C(=O)N4CCCCC4)c3)c3ccccc23)cc1 | -39.3 |
| COc1ccc(/C=N/NC(=O)c2ccc(F)cc2)cc1CN1CCc2cc(OC)c(OC)cc2C1C (stereo not shown) | -88.3 |
| O=C(c1ccc(CSCc2ccccc2F)o1)N1CCN(c2ccc(N3CCOCC3)nn2)CC1 | -66.7 |
| Fc1ccc(/C=N/c2c(-c3ccc(F)cc3)nc3n2CCS3)cc1 | -4.46 |
| Cl.O=C(CCN1C(=O)c2ccccc2S1(=O)=O)N1CCN(c2ccccc2)CC1 | 2.96 |
| O=C(Nc1nnc(COc2ccc(Cl)cc2)s1)c1cccs1 | -6.91 |
| O=C(CSc1nnc2n(C3CCCCC3)c(=O)c3ccccc3n12)OC1CCCCC1 | -4.92 |
| CCN(CC)CCNC(=O)c1cc([N+](=O)[O-])c(N(C)C)cc1OC.Cl | -12 |
| Cc1cc(CNC(=O)Cn2cc([N+](=O)[O-])cn2)c2ccccc2n1 | -11.5 |
| O=C(NCc1ccccc1)c1ccc(CN2CCC(Cc3ccccc3)CC2)cc1 | -70.3 |
| O=C1CCN(CCc2ccccc2)CCN1[C@H](CSc1ccccc1)Cc1ccccc1 | -77.1 |
| COc1ccc(NP(=O)(Oc2ccc(Cl)cc2)Oc2ccc(Cl)cc2)cc1OC | -16.6 |
| CCOc1ccc(N=C(/C(C(=O)C(=O)N2CCOCC2)=C(\O)c2ccccc2)c2ccccc2)cc1 | 27.7 |
| CCCCc1nnc(NC(=O)C23CC4CC(CC(NC(C)=O)(C4)C2)C3)s1 | -1.81 |
| CC1Sc2ccc(S(=O)(=O)CCC(=O)Nc3ccccc3Cl)cc2NC1=O (stereo not shown) | 4.08 |
| NC(=O)c1cc(S(=O)(=O)Nc2cccc(Cl)c2)cs1 | -61.2 |
| CC(C)OCCCNC(=O)c1cccs1 | -9.39 |
| CCOC(=O)c1c(NC=O)sc2c1CCC2 | -2.89 |
| O=C(c1ccc(-n2ccnc2)cc1)N1CCCC(CO)(Cc2cccc(Cl)c2)C1 (stereo not shown) | -60.4 |
| Cc1nn(C)c(C)c1/C=C1/CC2C3CC=C4CC(O)CCC4(C)C3CCC2(C)C1=O (stereo not shown) | -8.03 |
| Cn1c(=O)c2c(nc(CN3CCOCC3)n2CCN2CCOCC2)n(C)c1=O | 3.09 |
| COc1ccc(-c2c3c(=O)n(C)c(=O)n(C)c3cn2Cc2cccnc2)cc1 | 4.55 |
